PubChem BioAssay AID2283371 (EPA ToxCast)
Inconclusive results are not listed. Activity calls are given as the source filed them. Rule for the calls: active = hit-call score of the fitted dose curve at least 0.9, where 1 is the maximum; inconclusive = response in the unintended direction; inactive = score below 0.9.

biological target: rat Adenosine Transporter (Adot), Slc29a1 (gene 63997) (UniProt O54698); experiment: NVS_TR_rAdoT: NovaScreen (NVS) Transporter Assay for rat Adenosine Transporter (Adot)
Description: NVS_TR_rAdoT is a biochemical, single-readout assay that uses extracted gene-proteins from Rat forebrain membranes in a tissue-based cell-free assay. Measurements were taken 1 hour after chemical dosing in a 48-well plate.NVS_TR_rAdoT is one of one assay component(s) measured or calculated from the NVS_TR_rAdoT assay. It is designed to make measurements of radioligand binding, a form of binding reporter, as detected with scintillation counting signals by Filter-based radiodetection technology.Data from the assay component NVS_TR_rAdoT was analyzed into 1 assay endpoint. This assay endpoint, NVS_TR_rAdoT, was analyzed in the positive analysis fitting direction relative to DMSO as the negative control and baseline of activity. Using a type of binding reporter, loss-of-signal activity can be used to understand changes in the binding as they relate to the gene Slc29a1. Furthermore, this assay endpoint can be referred to as a primary readout, because the performed assay has only produced 1 assay endpoint. To generalize the intended target to other relatable targets, this assay endpoint is annotated to the transporter intended target family, where the subfamily is nucleoside transporter.
Binding assays used specific radioligands (tritiated, iodinated) with non-radioactive competitive displacement ligands in agonist or antagonist protocols (as indicated) and various reference compounds and inhibitors to titrate specific binding to receptors and transporters. Most enzyme assays (CYPs, kinases, phosphatases, proteases, HDACs) used recombinant protein and specific substrates (fluorescence mostly, some colorimetric and radioactive) and inhibitors, followed by a biochemical separation of substrate and product. All assays for the biochemical HTS were initially run in duplicate at a single concentration (10 uM for CYP450 assays and 25 uM for all others). Assay-chemical combinations meeting a pre-defined threshold (e.g., 30% inhibition and other criteria defined below) were then run in singleton concentration-response format with maximum concentration of 20 uM for CYPs and 50 uM for all others. Each assay was run with positive and negative controls, and concurrent controls on every plate. The follow-up (secondary) screen tested active chemical-pairs in concentration series, as well as a few additional assays not tested in the primary screen, some selected negative inactives, and several cases re-run in the concentration series for confirmatory purposes.

Chain of rat Adenosine Transporter (Adot), Slc29a1 (gene 63997) (O54698 whole entry, looked up): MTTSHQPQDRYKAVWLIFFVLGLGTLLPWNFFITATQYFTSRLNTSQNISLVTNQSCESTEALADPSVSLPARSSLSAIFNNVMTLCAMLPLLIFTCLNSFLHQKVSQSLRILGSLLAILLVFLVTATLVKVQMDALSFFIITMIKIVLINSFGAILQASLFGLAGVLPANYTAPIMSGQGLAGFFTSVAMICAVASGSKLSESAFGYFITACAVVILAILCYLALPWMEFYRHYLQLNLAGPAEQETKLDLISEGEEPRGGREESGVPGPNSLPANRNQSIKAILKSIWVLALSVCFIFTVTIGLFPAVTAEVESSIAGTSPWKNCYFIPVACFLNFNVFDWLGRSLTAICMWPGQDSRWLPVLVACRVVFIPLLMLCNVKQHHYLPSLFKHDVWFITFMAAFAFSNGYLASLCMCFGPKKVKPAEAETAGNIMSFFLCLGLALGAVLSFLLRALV

| SMILES | outcome | AC50 |
| --- | --- | --- |
| O=C(O)C(F)(F)C(F)(F)C(F)(F)C(F)(F)C(F)(F)C(F)(F)C(F)(F)F | inactive |  |
| CC[C@H]1OC(=O)[C@H](C)[C@@H](O[C@H]2C[C@@](C)(OC)[C@@H](O)[C@H](C)O2)[C@H](C)[C@@H](O[C@@H]2O[C@H](C)C[C@H](N(C)C)[C@H]2O)[C@](C)(O)C[C@@H](C)C(=O)[C@H](C)[C@@H](O)[C@]1(C)O |  | 6.47 µM (active) |
| S=C(S)NCCNC(=S)S.[Mn+2].[S-]C([S-])=NCCN=C([S-])[S-].[Zn+2] | inactive |  |
| COc1cc2c(c(OC)c1OC)-c1ccc(OC)c(=O)cc1[C@@H](NC(C)=O)CC2 | inactive |  |
| CCOP(=S)(Oc1ccc([N+](=O)[O-])cc1)c1ccccc1 (configuration not stated) | inactive |  |
| Oc1ccc(Cl)cc1Cl | inactive |  |
| O=S(=O)(O)C(F)(F)C(F)(F)C(F)(F)C(F)(F)C(F)(F)C(F)(F)C(F)(F)C(F)(F)F | inactive |  |
| Cc1oc(-c2ccccc2)nc1CCOc1cccc2c1ccn2CCC(=O)O | inactive |  |
| Cn1c(=O)c2c(ncn2C)n(C)c1=O | inactive |  |
| S=C1NCCN1 | inactive |  |
| CCCCC(CC)COC(=O)c1ccc(C(=O)OCC(CC)CCCC)c(C(=O)OCC(CC)CCCC)c1 (configuration not stated) | inactive |  |
| COc1ccc2cc(S(=O)(=O)N[C@H](CC(=O)N[C@H](Cc3ccc(CN4[C@H](C)CCC[C@@H]4C)cc3)C(=O)N(C)C(C)C)c3ccc4c(c3)OCO4)ccc2c1 |  | 7.85 µM (active) |
